67 compounds from PubChem BioAssay AID2845 (The Scripps Research Institute Molecular Screening Center, 2010) can be followed below.

Screen size: about 2,300 compounds; about 2,000 (87%) were called active. The set was probably picked from earlier hits. These entries were drawn from the full list. Values without a mark were called inactive. No stated cut-off is given here; in the data, active means activation above about 49%; inactive means the rest.

Sequence of Aryl hydrocarbon receptor (Homo sapiens) (P35869 whole entry, looked up): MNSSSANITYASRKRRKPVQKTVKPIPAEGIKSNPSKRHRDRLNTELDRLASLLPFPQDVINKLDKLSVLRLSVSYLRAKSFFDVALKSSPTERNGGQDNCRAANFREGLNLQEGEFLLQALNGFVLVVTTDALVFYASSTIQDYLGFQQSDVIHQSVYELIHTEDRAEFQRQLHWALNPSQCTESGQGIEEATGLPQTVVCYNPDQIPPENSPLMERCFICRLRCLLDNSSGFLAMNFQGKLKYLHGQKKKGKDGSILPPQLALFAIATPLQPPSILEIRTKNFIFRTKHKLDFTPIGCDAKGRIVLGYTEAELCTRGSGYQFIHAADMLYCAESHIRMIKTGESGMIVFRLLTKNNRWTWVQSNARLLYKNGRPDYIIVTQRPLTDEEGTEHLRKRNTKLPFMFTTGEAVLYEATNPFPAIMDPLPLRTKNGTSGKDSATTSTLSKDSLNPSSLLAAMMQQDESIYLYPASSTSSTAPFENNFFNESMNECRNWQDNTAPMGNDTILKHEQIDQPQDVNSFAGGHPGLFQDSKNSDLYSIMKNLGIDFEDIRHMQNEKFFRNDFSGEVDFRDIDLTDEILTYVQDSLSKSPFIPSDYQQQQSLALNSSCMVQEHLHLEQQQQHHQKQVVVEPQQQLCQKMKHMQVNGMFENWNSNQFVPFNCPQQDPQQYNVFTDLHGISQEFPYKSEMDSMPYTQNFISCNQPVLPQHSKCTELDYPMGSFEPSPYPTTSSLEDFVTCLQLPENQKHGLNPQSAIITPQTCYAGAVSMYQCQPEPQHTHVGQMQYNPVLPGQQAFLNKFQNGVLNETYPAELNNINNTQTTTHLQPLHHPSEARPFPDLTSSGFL

The assay addresses Aryl hydrocarbon receptor (Homo sapiens) (UniProt P35869). The experiment in a line: AHR activators, confirmation, cell-based, luminescence, luciferase reporter, human (AID 2845).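 Further: HepG2 hepatoma cells carrying a DRE-driven firefly luciferase reporter; 0% = vehicle wells and 100% = reference agonist wells.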 Particulars: human cells, AHR-responsive luciferase reporter, at 9 µM, hits give high values.
With `Cc1ccnc(-n2sc3ccccc3c2=O)n1`, the activation is 55.4% (active).
To `Nc1[nH][nH]c(=O)c1N=Nc1ccc2c(c1)OCO2` belongs 74.9% (active); to `Cc1cccc(NC(=O)Nc2ccc3c(c2)OCO3)n1`, 123% (active); to `CC(C)n1ncc2c(C(=O)Nc3ccc(CC#N)cc3)cc(C3CC3)nc21`, 25.4%.
On to `O=C(N/N=C/c1ccco1)c1ccc(C(=O)N/N=C/c2ccco2)o1`, for which the activation was 73.2% (active).
As to `O=C(Nc1cccc(Br)c1)c1ccc2snnc2c1`, the activation is 74.4% (active).
As to `CCNC(=S)N1CCC(c2nc3cc(C)c(C)cc3[nH]2)CC1`, the activation is 25.5%.
To `CCn1c(NC(=O)c2nn(C)cc2Br)nc2ccccc21` belongs 70.7% (active); to `O=C(Nc1ccc(Cl)cn1)c1cnn2cccnc12`, 179% (active).
For the compound `CCCCC(=O)Nc1ccc(C(=O)Nc2cc(C(F)(F)F)ccc2Cl)cc1`, the activation is 92.7% (active).
Under `COc1ccc(Nc2nc(-c3ccccc3)cs2)cc1` stands 91.2% (active); under `O=C(Nc1ccc(OC(F)(F)F)cc1)c1ccc2c(c1)no[n+]2[O-]`, 127% (active); under `CC1Cc2ccccc2N1C(=O)CSc1nnc(C2CC2)n1C` (configuration not stated), 47.2% (active).
Under `S=c1[nH]nc(-c2cc(-c3ccsc3)n[nH]2)n1-c1ccccc1` stands 103% (active); under `CC(C)n1cnc2c(Nc3cccc(Cl)c3)nc(N(CCO)CCCO)nc21`, 11.4%; under `O=C(CC1Nc2ccccc2NC1=O)Nc1ccccc1` (configuration not stated), 119% (active).
With `Cc1nc2sc(C(=O)c3ccccc3)c(N)c2c2c1CCCC2`, the activation was 97.5% (active).
Consider `Cc1cc(O)c(C(=O)/C=C/c2c(F)c(F)c(F)c(F)c2F)c(=O)o1`, for which the activation was 69.7% (active).
For the compound `Cn1nc(-c2ccc(Cl)cc2)c2cc(C(=O)NCc3ccco3)sc21`, the activation is 148% (active).
Under `Cn1cc(Cl)c(C(=O)NNC(=S)Nc2cccc(Cl)c2)n1` stands 75.4% (active); under `Cc1ccc(Cl)cc1NC(=O)C1CCCN(c2cnccn2)C1` (configuration not stated), 90.8% (active).
Regarding `C(=N\Nc1ccc2ccccc2n1)/c1ccc2c(c1)OCO2`, the activation was -10.8%.
Under `NC(=O)Nc1ccccc1C(=O)NCCc1ccccc1` stands 106% (active); under `OCCNc1nc(Nc2ccc(Cl)c(Cl)c2)nc2ccccc12`, 83.8% (active); under `CC(C(=O)N=Nc1c(O)n(C)c2ccc(Br)cc12)n1cnc2ccccc2c1=O` (configuration not stated), 73.7% (active).
With `COc1ccccc1NC(=O)C1=C(C)NC2=C(C(=O)CCC2)C1c1ccc(C)o1` (configuration not stated), the activation was 110% (active).
In the case of `CNC(=O)c1ccc2nc(NC(C)=O)sc2c1`, the activation is 22.7%.
Under `Clc1ccc(Nc2nc(-c3cccs3)cs2)nc1` stands 141% (active).
`Brc1ccc(-c2noc(-c3ccccc3)n2)o1`: the activation was 162% (active).
As to `COCCNc1nc(-c2ccccc2)nc2c1oc1ccccc12`, the activation is 121% (active).
Take `CC(C)C(=O)Nc1c(C(=O)c2ccc(F)cc2)oc2ccccc12`: the activation is 84.4% (active).
To `Cc1nn2c3cc(N4CCOCC4)ccc3nc2c2ccccc12` belongs 85% (active); to `NNc1nc2c(Cl)cccc2s1`, 57.5% (active); to `O=C(Nc1cccc(Cl)c1)C1CCCN(c2cnccn2)C1` (configuration not stated), 73% (active).
Under `Cc1c(C(=O)NCC(c2ccco2)N2CCCC2)oc2ccc(Cl)cc12` (configuration not stated) stands 75.5% (active); under `C/C(=N\NC(=O)CNc1cccc2ccccc12)c1ccc(Br)s1`, 79.5% (active).
To `CN(C)S(=O)(=O)Oc1ccccc1C(=O)Nc1ccccc1Cl` belongs 99.1% (active); to `O=C(NC1CC1)C1=C[C@H](c2c[nH]c3ccccc23)C[C@H](OCc2ccc(CO)cc2)O1`, 27.6%.
As to `Cc1cccc(Nc2nc(-c3ccccc3)cs2)n1`, the activation is 131% (active).
For the compound `O=C(CCCCn1c(=O)[nH]c2ccccc2c1=O)NCc1ccc2c(c1)OCO2`, the activation was 56.1% (active).
As to `Brc1ccc(C2=CC(c3ccco3)n3ncnc3N2)cc1` (configuration not stated), the activation is 90.4% (active).
To `O=C(CSc1cccc2cccnc12)N/N=C/c1cccnc1` belongs 21.4%.
Under `C=CCNC(=O)CSc1nc2sc(C)c(C)c2c(=O)[nH]1` stands 53% (active); under `COc1ccc(Nc2nnc(C)c3ccccc23)cc1`, 82.5% (active); under `S=c1nc2ccccc2c2nc(-c3cccnc3)[nH]n12`, 125% (active).
To `O=C(Cn1cncn1)N/N=C/c1c2ccccc2cc2ccccc12` belongs 73.7% (active); to `COc1ccccc1N1CCN(C(=O)c2cc3c(-c4ccc(Cl)cc4)nn(C)c3s2)CC1`, 102% (active); to `NS(=O)(=O)c1ccc(-c2ccc(/C=C3\SC(=O)NC3=O)o2)cc1`, 116% (active).
`O=C(Nn1c(-c2ccc(Cl)cc2)nc2ccccc2c1=O)c1cccnc1Cl`: the activation was 28.5%.
Consider `Cc1ccnc(NC(=O)c2ccc(Cl)c([N+](=O)[O-])c2)c1`, for which the activation was 60.8% (active).
To `CCOC(=O)N1CCN(C(=O)c2cc3c(-c4ccc(Cl)cc4)nn(C)c3s2)CC1` belongs 85.9% (active).
`c1cnc(N2CCN(c3ccc4ccccc4n3)CC2)nc1`: the activation was 96.5% (active).
`Cc1nn(-c2ccccc2)c2[nH]c(C(F)(F)F)cc(=O)c12`: the activation was 52.9% (active).
To `Cc1nn(Cc2ccc(Cl)cc2)c(Cl)c1/C=N/NC(=O)c1cccnc1` belongs 74.2% (active); to `CC(=O)Nc1ccc(-c2nc3ccccc3o2)cc1`, -4.38%; to `CCc1nc(Nc2ccc3nccnc3c2)c2oc3ccccc3c2n1`, 120% (active).
As for `O=C(Nc1cc(S(=O)(=O)Nc2ccc(Cl)cc2)ccc1O)c1ccc(F)cc1F`, the activation is 103% (active).
To `CSc1ncccc1C(=O)Nc1nc2ccc(F)cc2s1` belongs -8.12%; to `CCOC(=O)c1ccc2[nH]c3c(c2c1)CCCC3NC=O` (configuration not stated), 89.1% (active); to `O=C(Nc1ccc(-c2csc(Nc3cccc(C(F)(F)F)c3)n2)cc1)c1cccc(C(F)(F)F)c1`, 4.55%.
To `O=C(Nc1ccc(C2CC2(Cl)Cl)cc1)c1cccc([N+](=O)[O-])c1` (configuration not stated) belongs 96.2% (active).
To `COc1cccc(-c2nc3cc(C)ccc3o2)c1` belongs 47% (active); to `CCn1c2ccccc2c2cc(NC(=O)C/C(C)=N/NC(=O)c3ccccc3N)ccc21`, 61.5% (active); to `COc1cc(NC(=O)c2ccc(-c3csc(C)n3)cc2)c(OC)cc1Cl`, 119% (active).
Turning to `C/C(CC1CC(C)(C)OC1=O)=N/Nc1nc(-c2ccccc2)cs1` (configuration not stated), the activation was -2.24%.
Under `CCSc1ccccc1C(=O)Nc1ccc2c(c1)OCO2` stands 101% (active); under `COc1ccccc1Nc1ncnc2c1oc1ccccc12`, 132% (active).
